Laboratory results: the OligoGym collection

Biological target: ADD2
Test: pooled miR-30 sensor sort-seq; sequence = guide strand
Conditions: shRNA
Note: reference of the scale not given here.

Sequence | sensor-assay potency score (higher = more potent)
TCGGTAGACACTGCTGATCTTG | -0.972
TGACTTCACATCTTGTCGGTTT | -0.214
TTTCTGTCTTCTTAGTACCTTC | -0.453
TTTCTCTCCATCAAGTTCTAGT | -0.228
TCTGTTGTTTTGATCCTCCTTA | 0.276
TTTAGTTTTGAAGTGCCTGAGA | -0.472
TTCACTGCAAGAAACTCCCTTA | 0.39
TTTGTCTCTGCCTCCTTCGCTG | -0.0606
TCAAGTTCTAGTTTCTTCCTCT | 0.727
TTAGAGGTATCAACATCCGTGT | -0.242
TTTGGTATCCTCGTCTCCCTTG | -0.18
TAGAGGTATCAACATCCGTGTC | -1.2
TATAGCTCTTCCATCCATCATT | -1.04
TTGTCTCTGCCTCCTTCGCTGG | -1.43
TTCCTCTCCACCTCTTTCTTGT | -0.367
TTAAATGTAGAGATAGCTCCAT | 0.598
TAAATGTAGAGATAGCTCCATC | -0.556

Biological target: ADIPOR1
Test: as above
Conditions: shRNA

Sequence | sensor-assay potency score (higher = more potent)
TGAATGACAATAGACGGTGTGA | 0.0155
TAGCAGATAGTCGTTGTCCTTT | -0.519
TAATTAGAAGAGCAATCCCTGA | -1.23
TTGCTCTTCTTCAGCTTTGGGT | -0.543
TAGTCGTTGTCCTTTAGCCAGT | -0.984
ATAATTAGAAGAGCAATCCCTG | -1.25
TCTCTGAATGACAATAGACGGT | -0.907
AAACTCTTCCATCTTCTCCATG | -1.3
ATGAAGTACATATTTGGTCTGA | -0.176
TTATTTTTAAAAGCACTTGGGA | -0.469
TAGAAGGAATAATAGAGCCAGG | -1.35
TAGACGGTGTGAAAGAGCCAGG | -1

Biological target: ADORA2B
Test: as above
Conditions: shRNA

Sequence | sensor-assay potency score (higher = more potent)
TTGAAATATACCATGTAGCTCA | 0.0522
TTTCCTTGTGAGGTGTAGCTAT | -0.397
AAACTTTTATACCTGAGCGGGA | -0.968
ATTTTGTGAAAAGTGTAGCGGA | -0.0457
AAGTGTAGCGGAAGTCTCGGTT | -0.00274
TAATCCACACAGTAAAAGCAGC | -1.13
TTAATGTAGATCACCAGCATTA | -1.17
TAGCGGAAGTCTCGGTTCCGGT | -1.62
TATACCATGTAGCTCATGGGGA | -0.182
TTTCACAATGAAAACCAGCCGT | -0.477
TTTATTTTTCCATTGCCTCTAA | 0.2
